Laboratory results published in PubChem BioAssay.
Inconclusive results are not listed. The source made the active and inactive calls.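 Rule for the calls, unless noted: active = percent response above a set limit, the screen-wide mean plus 3 SD (cut at about 130% in these data); inactive = the rest.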

How the values were obtained:
[1] = yeast TOR pathway RPL19A-GFP modulators, primary screen, cell-based, S. cerevisiae, multiplex flow cytometry (AID 1862; in the data active = percent of DMSO control GFP below about 86%;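 note: lower values mimic rapamycin by blocking the RPL19A rise seen in DMSO cells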); conditions: S. cerevisiae RPL19A-GFP strain, flow cytometry fluorescence, 3 h; at 10 µM; stronger effect = lower value
[2] = modulators of MEP2-GFP levels in yeast, primary screen, S. cerevisiae, multiplex flow cytometry (AID 1867;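 active = GFP response, as percent of the DMSO control, above the screen-wide mean plus 3 SD, about 139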;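 note: median GFP channel fluorescence of barcode-gated MEP2-GFP cells measured by flow cytometry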); conditions: S. cerevisiae MEP2-GFP strain, 3 h, at 10 µM, stronger effect = higher value, 100% means same as DMSO wells
[3] = modulators of CIT2-GFP expression in yeast, primary screen, S. cerevisiae, GFP fusion, multiplex flow cytometry (AID 1870); conditions: 3 h, at 10 µM, stronger effect = higher value;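 note: barcoded CIT2-GFP strain pooled with four other GFP strains with rapamycin as positive control; median GFP fluorescence per well over plate mean of DMSO wells so 100% = DMSO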
[4] = modulators of LAP4-GFP expression in yeast, primary screen, S. cerevisiae, multiplex flow cytometry (AID 1873;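 active = GFP signal, as percent of the solvent control, above the screen mean plus 3 SD, about 149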); conditions: 3 h, at 10 µM, stronger effect = higher value
[5] = modulators of AGP1-GFP expression in yeast TOR pathway, primary screen, cell-based, multiplex flow cytometry, S. cerevisiae (AID 1887;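 active = GFP signal above the screen-wide mean plus 3 SD, that is over about 124.5% of the solvent control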;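 note: AGP1-GFP fusion strain of S. cerevisiae within a five-strain barcoded multiplex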); conditions: 3 h, at 10 µM, stronger effect = higher value
[6] = inhibitors of CD8+ T cell-vesicle binding, pilot screen, LFA-1/ICAM-1 modulator project, MLPCN validation set, flow cytometry (AID 2523;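 active = response below a set limit, under 55% cells CD8-positive and vesicle-bound, and CD8 cells' 90th-percentile brightness under 279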;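 for vesicle binding response: mean PE anti-B7-1 fluorescence of CD8+ cells relative to row control; 100% = QL9-loaded vesicles with DMSO vehicle in the same plate row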); conditions: 2C mouse CD8+ T cells, at 7 µM, stronger effect = lower value; double positive events: measured here: CD8+/vesicle+ event percentage
[7] = molecular target: Integrin beta-1 (Homo sapiens) + Integrin alpha-4 (Homo sapiens) (UniProt P13612+P05556); assay: inhibition of HUTS-21 binding to VLA-4, pilot screen, VLA-4 allosteric modulator project, U937 cells, HUTS-21 mAb, flow cytometry, validation set (AID 2674;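 active = inhibition above 50%, about 3 SD of the validation set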;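 note: antibody binding induced by the VLA-4 ligand LDV present at three times its Kd; 0% = LDV ligand with antibody and no compound and 100% = antibody without LDV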); conditions: HUTS-21 LIBS mAb binding, at 6.7 µM, stronger effect = higher value, binding induced by LDV ligand
Integrin beta-1 (Homo sapiens) + Integrin alpha-4 (Homo sapiens), sequence (P05556 whole entry, looked up): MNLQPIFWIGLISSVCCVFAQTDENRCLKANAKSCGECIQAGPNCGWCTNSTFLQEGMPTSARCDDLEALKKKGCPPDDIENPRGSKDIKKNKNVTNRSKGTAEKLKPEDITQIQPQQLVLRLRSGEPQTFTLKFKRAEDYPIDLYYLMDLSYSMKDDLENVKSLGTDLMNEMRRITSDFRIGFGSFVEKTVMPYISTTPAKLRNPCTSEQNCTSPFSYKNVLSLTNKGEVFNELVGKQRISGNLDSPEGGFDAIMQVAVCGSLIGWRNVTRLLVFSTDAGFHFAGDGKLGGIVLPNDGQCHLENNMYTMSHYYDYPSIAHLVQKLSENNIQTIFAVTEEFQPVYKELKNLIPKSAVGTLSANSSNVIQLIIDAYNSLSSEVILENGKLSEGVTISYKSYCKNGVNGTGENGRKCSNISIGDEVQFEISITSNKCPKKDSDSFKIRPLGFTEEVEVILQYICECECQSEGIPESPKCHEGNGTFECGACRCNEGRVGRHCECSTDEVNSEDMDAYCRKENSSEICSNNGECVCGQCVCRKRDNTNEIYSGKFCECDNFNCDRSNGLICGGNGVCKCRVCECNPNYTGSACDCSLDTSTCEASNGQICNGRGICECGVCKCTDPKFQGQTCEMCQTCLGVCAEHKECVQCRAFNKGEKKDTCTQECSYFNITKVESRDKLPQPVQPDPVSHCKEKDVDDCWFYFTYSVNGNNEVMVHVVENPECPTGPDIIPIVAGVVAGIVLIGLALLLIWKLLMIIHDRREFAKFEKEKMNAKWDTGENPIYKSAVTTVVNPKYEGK
Integrin beta-1 (Homo sapiens) + Integrin alpha-4 (Homo sapiens), sequence (P13612 whole entry, looked up): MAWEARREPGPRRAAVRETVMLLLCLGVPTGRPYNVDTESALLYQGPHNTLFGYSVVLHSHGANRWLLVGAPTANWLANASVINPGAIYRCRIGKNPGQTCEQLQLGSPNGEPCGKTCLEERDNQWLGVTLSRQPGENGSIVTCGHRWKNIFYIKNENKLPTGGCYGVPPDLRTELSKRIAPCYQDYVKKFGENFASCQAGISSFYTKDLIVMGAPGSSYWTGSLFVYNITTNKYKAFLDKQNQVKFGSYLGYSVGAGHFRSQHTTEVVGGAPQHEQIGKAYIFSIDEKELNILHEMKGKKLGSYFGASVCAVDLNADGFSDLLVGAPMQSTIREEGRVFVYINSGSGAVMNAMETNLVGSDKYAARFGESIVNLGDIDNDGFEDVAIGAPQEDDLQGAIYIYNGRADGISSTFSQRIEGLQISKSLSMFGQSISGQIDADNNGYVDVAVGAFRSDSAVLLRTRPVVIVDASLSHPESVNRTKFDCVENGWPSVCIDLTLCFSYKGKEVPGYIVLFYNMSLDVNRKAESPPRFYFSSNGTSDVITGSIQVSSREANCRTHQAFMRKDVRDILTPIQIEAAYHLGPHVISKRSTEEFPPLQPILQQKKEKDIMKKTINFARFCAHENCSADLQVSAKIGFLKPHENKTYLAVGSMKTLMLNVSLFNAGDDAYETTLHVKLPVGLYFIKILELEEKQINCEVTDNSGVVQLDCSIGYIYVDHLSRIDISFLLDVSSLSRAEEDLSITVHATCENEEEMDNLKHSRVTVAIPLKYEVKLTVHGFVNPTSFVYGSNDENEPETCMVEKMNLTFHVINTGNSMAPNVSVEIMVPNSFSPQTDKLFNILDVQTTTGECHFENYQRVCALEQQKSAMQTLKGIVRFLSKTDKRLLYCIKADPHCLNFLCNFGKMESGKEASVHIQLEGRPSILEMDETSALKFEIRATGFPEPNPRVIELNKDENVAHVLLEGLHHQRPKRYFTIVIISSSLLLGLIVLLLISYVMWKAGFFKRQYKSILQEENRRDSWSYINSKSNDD

[8] = superoxide lowering in aged yeast cells, pilot screen, validation compound set (AID 2706;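 active = superoxide response below 65% of plate, a cut near 3 SD across the whole screen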;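 note: yeast exposed to compound for one week at 30 degrees C before staining; 100% = mean of all compound wells on the same plate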); conditions: S. cerevisiae aging, superoxide DHE fluorescence; at 10 µM; stronger effect = lower value
[9] = molecular target: Beta-adrenergic receptor kinase 1 (Homo sapiens) (UniProt P25098); assay: GRK2 binders displacing RNA aptamer, biochemical, validation, human GRK2, bead flow cytometry (AID 488806;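 active = aptamer binding inhibition above 30%, about 3 SD of noise from non-fluorescent compounds; inactive = inhibition at or below 30%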); conditions: bead-bound GRK2, FAM-aptamer displacement, at 10 µM, stronger effect = higher value
Beta-adrenergic receptor kinase 1 (Homo sapiens), sequence (P25098 whole entry, looked up): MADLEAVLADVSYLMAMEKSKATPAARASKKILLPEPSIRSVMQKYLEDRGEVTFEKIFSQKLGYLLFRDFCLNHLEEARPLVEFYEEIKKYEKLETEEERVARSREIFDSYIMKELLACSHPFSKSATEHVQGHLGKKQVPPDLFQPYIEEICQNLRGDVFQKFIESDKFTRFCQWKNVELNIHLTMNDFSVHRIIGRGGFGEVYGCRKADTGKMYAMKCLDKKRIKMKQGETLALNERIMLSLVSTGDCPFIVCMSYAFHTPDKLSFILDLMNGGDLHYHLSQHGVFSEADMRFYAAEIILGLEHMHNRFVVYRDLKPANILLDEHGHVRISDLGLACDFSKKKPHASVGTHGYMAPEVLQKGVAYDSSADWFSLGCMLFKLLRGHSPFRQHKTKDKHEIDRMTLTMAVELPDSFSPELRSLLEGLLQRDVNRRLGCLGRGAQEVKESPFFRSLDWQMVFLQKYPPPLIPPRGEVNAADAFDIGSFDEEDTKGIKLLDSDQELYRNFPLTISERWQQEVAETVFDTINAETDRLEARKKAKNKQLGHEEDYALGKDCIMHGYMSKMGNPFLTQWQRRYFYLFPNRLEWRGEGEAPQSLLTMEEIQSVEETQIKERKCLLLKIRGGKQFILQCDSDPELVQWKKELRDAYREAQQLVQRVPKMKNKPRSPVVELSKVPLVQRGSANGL

[10] = molecular target: Beta-2 adrenergic receptor (Homo sapiens) (UniProt P07550); assay: beta2AR agonists driving receptor internalization, pilot screen, cell-based, FAP fluorogen, flow cytometry, validation set (AID 504459;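 active = percent response above 42, roughly 3 SD of non-fluorescent test compounds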;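 note: agonist-driven loss of surface beta2AR via internalization measured by FAP dye flow cytometry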); conditions: Am2.2-beta2AR cells, FAP surface receptor flow cytometry; at 10 µM; stronger effect = higher value
Beta-2 adrenergic receptor (Homo sapiens), sequence (P07550 whole entry, looked up): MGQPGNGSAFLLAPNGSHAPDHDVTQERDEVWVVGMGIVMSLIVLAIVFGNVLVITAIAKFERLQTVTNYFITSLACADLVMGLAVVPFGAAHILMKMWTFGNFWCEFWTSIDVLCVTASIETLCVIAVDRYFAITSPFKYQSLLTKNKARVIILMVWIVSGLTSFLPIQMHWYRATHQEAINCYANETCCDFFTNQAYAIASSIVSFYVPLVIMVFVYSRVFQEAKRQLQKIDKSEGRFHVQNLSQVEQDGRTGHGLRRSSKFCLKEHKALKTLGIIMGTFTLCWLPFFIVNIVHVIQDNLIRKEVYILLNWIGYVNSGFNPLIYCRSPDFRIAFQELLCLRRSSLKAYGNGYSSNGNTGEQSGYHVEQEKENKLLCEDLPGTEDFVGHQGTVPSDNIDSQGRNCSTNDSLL

[11] = molecular target: AP-2 complex subunit beta (Homo sapiens) (UniProt P63010); assay: inhibitors of arrestin peptide binding to AP2, pilot screen, biochemical, validation set, GST-AP2 beads, flow cytometry (AID 504541;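 active = inhibition above 54%, about 3 SD of non-fluorescent compounds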;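 note: AP2 carries R879A mutation and is captured from E. coli lysate; bead-bound FITC arrestin peptide fluorescence measuring arrestin peptide binding to AP2; 0% = DMSO wells and 100% = excess unlabeled arrestin peptide control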); conditions: FITC arrestin peptide, at 10 µM, stronger effect = higher value, AP2 beta2 appendage fragment, R879A mutant
AP-2 complex subunit beta (Homo sapiens), sequence (P63010 whole entry, looked up, the tested form may be a part, one chain of several): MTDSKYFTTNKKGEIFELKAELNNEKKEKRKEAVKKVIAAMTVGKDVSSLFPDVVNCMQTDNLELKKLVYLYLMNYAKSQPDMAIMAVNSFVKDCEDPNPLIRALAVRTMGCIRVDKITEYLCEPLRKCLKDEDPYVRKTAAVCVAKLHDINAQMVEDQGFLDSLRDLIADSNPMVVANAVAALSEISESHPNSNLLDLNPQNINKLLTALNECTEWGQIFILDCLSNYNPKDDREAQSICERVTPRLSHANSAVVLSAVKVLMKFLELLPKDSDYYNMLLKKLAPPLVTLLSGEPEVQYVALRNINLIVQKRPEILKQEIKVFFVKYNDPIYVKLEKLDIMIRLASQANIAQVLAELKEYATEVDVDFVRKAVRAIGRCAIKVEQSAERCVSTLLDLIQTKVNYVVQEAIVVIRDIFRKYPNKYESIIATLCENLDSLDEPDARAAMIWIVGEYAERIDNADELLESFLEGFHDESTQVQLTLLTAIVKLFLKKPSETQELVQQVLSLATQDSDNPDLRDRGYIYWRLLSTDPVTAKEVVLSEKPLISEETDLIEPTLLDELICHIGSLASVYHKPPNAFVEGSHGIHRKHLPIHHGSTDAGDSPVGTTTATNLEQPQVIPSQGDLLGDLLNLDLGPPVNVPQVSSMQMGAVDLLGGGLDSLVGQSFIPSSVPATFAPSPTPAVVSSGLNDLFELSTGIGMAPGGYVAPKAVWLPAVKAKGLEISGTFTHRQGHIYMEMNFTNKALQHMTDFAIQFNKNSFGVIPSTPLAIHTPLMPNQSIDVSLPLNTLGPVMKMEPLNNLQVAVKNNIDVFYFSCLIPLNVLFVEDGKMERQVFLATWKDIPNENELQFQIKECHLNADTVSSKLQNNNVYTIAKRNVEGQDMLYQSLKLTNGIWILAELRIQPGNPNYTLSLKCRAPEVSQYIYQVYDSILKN

[12] = yeast V-ATPase proton transport modulators, S. cerevisiae, pHLuorin, HTS validation (AID 504600; in the data active = response above about 15%;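 note: plate controls were DMSO for no effect and reference compound for full effect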); conditions: S. cerevisiae pHLuorin cytosolic pH, at 10 µM, stronger effect = higher value
[13] = tested on: anti-desmoglein-3 scFv antibody binding to human DSG3; assay: inhibitors of anti-DSG3 scFv binding to DSG3, pilot screen, biochemical, validation compound set, bead-based, flow cytometry (AID 588368;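 active = binding below the plate cutoff, the plate median minus 3 SD, with a reading above zero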;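 note: signal is the median channel fluorescence of bead-bound GFP antibody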); conditions: Protein G beads, DSG3-Fc, scFv-GFP binding, at 10 µM, stronger effect = lower value
[14] = inhibitors of fungal efflux pumps CDR1, CDR2, MDR1, pilot screen, validation compound set, multiplex, phenotypic (AID 588506;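 active = efflux inhibition above 0.42, the validation set average plus 4 SD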;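 note: Nile Red retained in cells so higher fluorescence means more efflux inhibition; 0 = negative control wells and 1 = enniatin B 25 µM full block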); conditions: S. cerevisiae pump-expressing triplex, Nile Red efflux flow cytometry; at 10 µM; stronger effect = higher value; the pumps come from Candida albicans
[15] = molecular target: ATP-binding cassette sub-family B member 6 (Homo sapiens) (UniProt Q9NP58); assay: ABCB6 transporter inhibitors, pilot screen, K562-ABCB6 cells, flow cytometry, validation set (AID 588550;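 active = inhibition above the screen-wide mean plus 3 SD, about 51%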;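 note: 0% = DMSO wells and 100% = benzethonium chloride 70 µM positive control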); conditions: K562-ABCB6 porphyrin accumulation, 1 h, at 10 µM, stronger effect = higher value
ATP-binding cassette sub-family B member 6 (Homo sapiens), sequence (Q9NP58 whole entry, looked up): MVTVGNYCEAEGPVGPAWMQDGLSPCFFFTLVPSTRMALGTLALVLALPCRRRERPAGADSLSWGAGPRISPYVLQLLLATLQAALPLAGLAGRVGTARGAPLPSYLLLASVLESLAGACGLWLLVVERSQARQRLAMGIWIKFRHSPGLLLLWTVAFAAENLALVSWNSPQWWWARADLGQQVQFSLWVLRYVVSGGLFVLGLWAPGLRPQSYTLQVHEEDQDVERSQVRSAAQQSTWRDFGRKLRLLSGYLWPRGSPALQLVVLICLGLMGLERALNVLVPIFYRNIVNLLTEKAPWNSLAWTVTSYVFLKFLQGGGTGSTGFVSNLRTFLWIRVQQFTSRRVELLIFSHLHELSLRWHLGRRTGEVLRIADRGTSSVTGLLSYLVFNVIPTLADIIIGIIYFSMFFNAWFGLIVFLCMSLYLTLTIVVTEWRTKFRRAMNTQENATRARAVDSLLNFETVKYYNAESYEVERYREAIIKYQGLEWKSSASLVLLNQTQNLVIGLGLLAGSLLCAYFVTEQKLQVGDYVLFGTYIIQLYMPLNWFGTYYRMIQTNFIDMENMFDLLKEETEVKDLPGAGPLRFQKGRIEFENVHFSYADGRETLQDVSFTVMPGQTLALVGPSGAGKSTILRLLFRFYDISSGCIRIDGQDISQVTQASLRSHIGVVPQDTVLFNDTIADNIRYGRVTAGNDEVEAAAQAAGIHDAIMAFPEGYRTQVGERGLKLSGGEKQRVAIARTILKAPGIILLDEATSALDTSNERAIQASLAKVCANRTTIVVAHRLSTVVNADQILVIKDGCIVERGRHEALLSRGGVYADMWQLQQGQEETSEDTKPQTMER

[16] = promoters of myeloid differentiation in arrested cells, primary screen, cell-based, GFP/MAC1 double positive, flow cytometry, validation set (AID 588685;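 active = differentiation response of at least 50%, scaled between solvent and reference control, from cells with both markers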;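 note: compound exposure lasts four days before antibody staining and flow analysis; 0% = DMSO wells and 100% = 5 µM fulvestrant positive control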); conditions: ER-HoxA9 marrow cells, stronger effect = higher value, normalized: vehicle 0, fulvestrant 100

| Compound | percent of DMSO control GFP [1] | GFP response vs DMSO [2] | percent response of DMSO control [3] | GFP response vs DMSO [4] | GFP response, % of DMSO [5] | double positive events [6] [%] | vesicle binding response [6] | inhibition [7] | superoxide response (% of plate) [8] | aptamer binding inhibition [9] | response [10] | inhibition [11] | response [12] | binding (% of control) [13] | efflux inhibition (fraction of control) [14] | inhibition [15] | differentiation response [16] |
| --- | --- | --- | --- | --- | --- | --- | --- | --- | --- | --- | --- | --- | --- | --- | --- | --- | --- |
| COCCN(CCOC)Cc1c(C)[nH]c2c(C)c(C)ccc2c1=O | 103% (inactive) | 108% (inactive) | 97.6% (inactive) | 93.7% (inactive) | 102% (inactive) | 63.2 | 132% (inactive) | -2.43% (inactive) | 99.3% (inactive) | 0% (inactive) | 4.86% (inactive) | -8.42% (inactive) | 5.64% (inactive) | 105% (inactive) | -0.29 (inactive) | -9% (inactive) | -10.4% (inactive) |
| N/C(=N\OC(=O)CCCOc1ccc(Cl)cc1Cl)c1ccccn1 | 103% (inactive) | 110% (inactive) | 93.9% (inactive) | 107% (inactive) | 86.8% (inactive) | 59.3 | 11.6% (inactive) | 9.71% (inactive) | 106% (inactive) | 0% (inactive) | 2.49% (inactive) | -27.4% (inactive) | -2.42% (inactive) | 105% (inactive) | -0.12 (inactive) | 7% (inactive) | -5.68% (inactive) |
| O=C(O)CCCCCN=C1CCc2ccccc2N1 | 93% (inactive) | 132% (inactive) | 101% (inactive) | 80.9% (inactive) | 90.5% (inactive) | 63.5 | 163% (inactive) | 10.3% (inactive) | 118% (inactive) | 2% (inactive) | -6.38% (inactive) | 4% (inactive) | -0.07% (inactive) | 98.7% (inactive) | 0.3 (inactive) | 9% (inactive) | 0% (inactive) |
| C=CCOC(=O)C1=C(C)NC(=O)NC1/C=C/c1ccccc1OC (stereo not drawn) | 100% (inactive) | 101% (inactive) | 103% (inactive) | 103% (inactive) | 108% (inactive) | 57.9 | 97% (inactive) | -1.09% (inactive) | 115% (inactive) | 1% (inactive) | -4.89% (inactive) | -14.7% (inactive) | 6.85% (inactive) | 106% (inactive) | -0.03 (inactive) | 9% (inactive) | -1.65% (inactive) |
| CC(=O)c1c[nH]c2ccc(C)cc2c1=O | 97.4% (inactive) | 99.6% (inactive) | 97.7% (inactive) | 114% (inactive) | 94.9% (inactive) | 60.8 | 228% (inactive) | -85.1% (inactive) | 104% (inactive) | 0% (inactive) | -3.59% (inactive) | 34.1% (inactive) | -1.39% (inactive) | 101% (inactive) | -0.31 (inactive) | 1% (inactive) | -18.4% (inactive) |
| Cc1ccc(S(=O)(=O)N2CCC(C(=O)N[C@@H](C)C(=O)NC3CCS(=O)(=O)C3)CC2)cc1 (stereo partly drawn) | 101% (inactive) | 96.6% (inactive) | 106% (inactive) | 89.3% (inactive) | 96.3% (inactive) | 57.7 | 144% (inactive) | 12.3% (inactive) | 103% (inactive) | 4% (inactive) | -1.25% (inactive) | -5.24% (inactive) | 22.5% (active) | 103% (inactive) | 0.1 (inactive) | 13% (inactive) | -13.3% (inactive) |
| O=C(/C=C/c1ccc(F)cc1)NC(=S)N1CCCCC1c1cccnc1 (stereo not drawn) | 103% (inactive) | 106% (inactive) | 112% (inactive) | 117% (inactive) | 112% (inactive) | 56.7 | 165% (inactive) | -3.67% (inactive) | 92.2% (inactive) | 82% (active) | -15.6% (inactive) | 1.74% (inactive) | 5.24% (inactive) | 104% (inactive) | -0.13 (inactive) | -5% (inactive) | -4.99% (inactive) |
| O=C(c1ccc(Cl)cc1)C1CCCN(C(=O)/C=C/c2ccccn2)C1 (stereo not drawn) | 92.4% (inactive) | 102% (inactive) | 97.7% (inactive) | 137% (inactive) | 115% (inactive) | 57.5 | 280% (inactive) | -1.12% (inactive) | 91.6% (inactive) | -3% (inactive) | -44.8% (inactive) | -19.4% (inactive) | 2.11% (inactive) | 106% (inactive) | 0 (inactive) | -2% (inactive) | -1.05% (inactive) |
| CSCC[C@H](NC(=O)NC1CCCC1)C(=O)O | 89.8% (inactive) | 113% (inactive) | 99.2% (inactive) | 75.4% (inactive) | 89.6% (inactive) | 70.2 | 233% (inactive) | 8.4% (inactive) | 113% (inactive) | 3% (inactive) | -7.36% (inactive) | -9.17% (inactive) | 1.23% (inactive) | 101% (inactive) | 0.34 (inactive) | 13% (inactive) | 0.82% (inactive) |
